The subject of this assay is MIWI (PIWIL1) piRISC loaded with L1MC piRNA (30 nt). Briefly: pre-steady-state target cleavage rate (min^-1); MIWI and MILI are mouse PIWI proteins and EfPiwi is from a freshwater sponge; tags in brackets are library labels; higher = faster piRNA-guided slicing of the target. The following applies: guide: L1MC piRNA 5'p-UAACUAAAUACUAUGCAAGCUGUAGGUCCU
Summed up:
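With or without 500 nM GTSF1 partner protein, 1 nM active affinity-purified piRISC carrying one synthetic guide was mixed with 0.1 nM transcribed, DNA-blocked target RNA library in HEPES–potassium acetate buffer at 33 °C for 0–8 or 0–960 min. Uncleaved targets were sequenced and normalised to depth and to weakly complementary targets, three trials were pooled, and k3 was capped at 0.0001 min^-1. The pre-steady-state cleavage rate came from a burst-and-steady-state fit.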

The mark [1] stands for this setting: auxiliary factor: 500 nM mouse GTSF1.
Where [2] appears, read: auxiliary factor: none (no GTSF1).

± gives the standard deviation. In all, about 8,200 sequences were measured (“pre-steady-state target cleavage rate”: median about 0.024, highest 2% from about 1.3 on). Many of the other results were omitted from the sample, so the highest values are more common in it than they were.

UCCUCCUACAGCUUGCAUACUAUUUACUUA: the “pre-steady-state target cleavage rate” value by setting is: under setting [1], 0.197 ± 0.023; under setting [2], 0.018 ± 0.0033. As for UGGACCUACAGCUUGCAUAGUAUUUAGCUUA, the “pre-steady-state target cleavage rate” value by setting is: under setting [1], 0.316 ± 0.023; under setting [2], 0.0288 ± 0.0059.

For the sequence UGGACCUACAGCUUGCUAUAGUAUUUAGUUA, the “pre-steady-state target cleavage rate” value under setting [1] stood at 0.0205 ± 0.0066. As to UCCUGGAACAGCUUGCAUAGUAUUUAGUAA, the “pre-steady-state target cleavage rate” value under setting [1] is 0.685 ± 0.046 and the “pre-steady-state target cleavage rate” value under setting [2] amounted to 0.0337 ± 0.0083. For UCCACCUACAGCUUGCAUGGUAUUUAGUUA, the “pre-steady-state target cleavage rate” value reads like this: under setting [1], 1.3 ± 0.061; under setting [2], 0.0488 ± 0.01.

As for UCCUGGUACAGCUUGCAUUGUAUUUAGAAA, under setting [1], the “pre-steady-state target cleavage rate” value is 0.0478 ± 0.013. Same read-out and setting: with AGGACCUACAGCUUGCAUAGUUAAUUCAAA the figure was 0.786 ± 0.23. On to ACGACCUACAGCUUGCAUAGUAUUUAGAUA, for which the “pre-steady-state target cleavage rate” value was 0.62 ± 0.044 under setting [1] and 0.0521 ± 0.011 under setting [2].

As for UCCUGGAUCAGCUUGCUUAGUUUUUAGUUA, the “pre-steady-state target cleavage rate” value reads like this: under setting [1], 0.0882 ± 0.01; under setting [2], 0.0125 ± 0.0034.

Turning to UCCACCAUCAGCUUGCAUAGUAUUUAGUAA, the “pre-steady-state target cleavage rate” value came to 0.68 ± 0.029 under setting [1] and 0.0248 ± 0.0047 under setting [2]. Turning to UCGACGUACAGCUUGCAUAGUAUUUAGUAA, the “pre-steady-state target cleavage rate” value runs as follows: under setting [1], 1.01 ± 0.062; under setting [2], 0.0599 ± 0.011. With UCGACCUGCAGCUUGCAUAGUAUUUAGUUA, the “pre-steady-state target cleavage rate” value under setting [1] was 1.41 ± 0.072 and the “pre-steady-state target cleavage rate” value under setting [2] was 0.0674 ± 0.013. Consider UGGACUACAGCUUGCAUAGUAUUUAGUUA, for which the “pre-steady-state target cleavage rate” value runs as follows: under setting [1], 1.34 ± 0.053; under setting [2], 0.0823 ± 0.013. The corresponding values for UGGGCCUACAGCUUGCAUAGUAUUUAGUUA are 1.39 ± 0.08 and 0.0716 ± 0.013.

Turning to UCCUGGAUGUGCUUGCAUUGUAUUUAGUAA, the “pre-steady-state target cleavage rate” value worked out at 0.0234 ± 0.0059 under setting [1] and 0.00578 ± 0.0023 under setting [2]. The corresponding values for UCCACCUUCAGCUUGCUUAGUAUUUAGUUA are 1.16 ± 0.037 and 0.0231 ± 0.005. On to UGGACCUUCAGCUUGGAUAGUAUUUAGUUA, for which the “pre-steady-state target cleavage rate” value stood at 1.59 ± 0.068 under setting [1] and 0.0597 ± 0.011 under setting [2]. For UGCACCUACAGCUUGCAUAGUAUUUAGUUA, the “pre-steady-state target cleavage rate” value came out at 1.22 ± 0.11 under setting [1] and 0.0865 ± 0.017 under setting [2]. The corresponding values for UCCUCGUACAGCUUGCAUAGUUUUUAGUUA are 0.478 ± 0.013 and 0.0475 ± 0.011.

For the sequence AGGACCUUCAGCUUGCAAAGUAUUUAGUUA, the “pre-steady-state target cleavage rate” value worked out at 1.3 ± 0.051 under setting [1] and 0.0464 ± 0.0089 under setting [2].

As to UCCUCCAUCAGCUUGCAUAGUAUUUAGUUA, the “pre-steady-state target cleavage rate” value worked out at 0.739 ± 0.027 under setting [1] and 0.0679 ± 0.013 under setting [2]. Regarding UGGACCUGCAGCUUGCAUAGUAUUUAGUUA, the “pre-steady-state target cleavage rate” value under setting [1] turned out to be 1.57 ± 0.099 and the “pre-steady-state target cleavage rate” value under setting [2] is 0.0683 ± 0.013. UCCUGGAUGAGCUUGCUUAGUUUUUAGUUA: the “pre-steady-state target cleavage rate” value is, setting by setting: under setting [1], 0.0242 ± 0.0064; under setting [2], 0.00971 ± 0.0022.

Turning to UCGACGUACAGCUUGCAUUGUAUUUAGUUA, the “pre-steady-state target cleavage rate” value is 0.883 ± 0.027 under setting [1] and 0.0351 ± 0.0076 under setting [2]. As to AGGACCUACAGGAAGCAUAGUAUUUACAAA, the “pre-steady-state target cleavage rate” value under setting [1] is 0.32 ± 0.064. For UCCACCUACAGCUUGCAUAGUAUUUAGUA, the “pre-steady-state target cleavage rate” value reads like this: under setting [1], 0.445 ± 0.043; under setting [2], 0.00981 ± 0.0037. The corresponding values for AGGACCUACAGCUUGCAUGGUAUUUAGUUA are 1.35 ± 0.073 and 0.0615 ± 0.012. For UCCUGGUACAGCUUGCAUAGUAAAUUCAAA, the “pre-steady-state target cleavage rate” value under setting [1] is 0.00975 ± 0.0053. As for AGGACCUACAGCUUGCAUUGUAUUUAGUUA, the “pre-steady-state target cleavage rate” value is, setting by setting: under setting [1], 0.926 ± 0.04; under setting [2], 0.0656 ± 0.015.

For UGAGACCUACAGCUUGCAUAGUAUUUAGUUA, the “pre-steady-state target cleavage rate” value by setting is: under setting [1], 1.49 ± 0.1; under setting [2], 0.0826 ± 0.015. UCCUGCUACAGCUUGCAUAGUGUUUAGUUA: the “pre-steady-state target cleavage rate” value by setting is: under setting [1], 0.648 ± 0.045; under setting [2], 0.0278 ± 0.0045.

Consider UCCUGGAUGAGCUUGCAUAGUAUUAAGUAA, for which the “pre-steady-state target cleavage rate” value reads like this: under setting [1], 0.197 ± 0.036; under setting [2], 0.0178 ± 0.0055. The corresponding values for UCCUGGAUCAGCUUGCUUAGUAUUUAGAAA are 0.116 ± 0.021 and 0.00482 ± 0.0028.

Regarding AGGACCUACUGCUUGCAUAGUAUUUAGAUA, the “pre-steady-state target cleavage rate” value runs as follows: under setting [1], 0.471 ± 0.048; under setting [2], 0.0411 ± 0.0086. With UGCACCUUCAGCUUGCAUAGUAUUUAGUUA, the “pre-steady-state target cleavage rate” value under setting [1] stood at 1.08 ± 0.091 and the “pre-steady-state target cleavage rate” value under setting [2] amounted to 0.0562 ± 0.011. For the sequence UCCUGGAUGUCCUUGCAGAGUAUUUAGUUA, under setting [2], the “pre-steady-state target cleavage rate” value amounted to 0.00314 ± 0.002. On to UGGACCUACAGCUUGGCAUAGUAUUUAGUUA, for which the “pre-steady-state target cleavage rate” value stood at 1.01 ± 0.26 under setting [1] and 0.0197 ± 0.0048 under setting [2].

For UCCUGCAACAGCUUGGAUAGUAUUUAGUUA, the “pre-steady-state target cleavage rate” value under setting [1] stood at 1.24 ± 0.1 and the “pre-steady-state target cleavage rate” value under setting [2] came to 0.0688 ± 0.012.

As for UCCUGGUUCAGGUUGCAUAGUAUUUAGUUA, the “pre-steady-state target cleavage rate” value under setting [1] was found to be 0.711 ± 0.051 and the “pre-steady-state target cleavage rate” value under setting [2] was 0.0138 ± 0.0041. UCCUGGAUCAGCUAGCAUAGUAUUUAGAUA: the “pre-steady-state target cleavage rate” value amounted to 0.226 ± 0.026 under setting [1] and 0.00546 ± 0.0022 under setting [2].

For AGGACCUACUGCUUGCAAAGUAUUUAGUUA, the “pre-steady-state target cleavage rate” value reads like this: under setting [1], 1.11 ± 0.057; under setting [2], 0.0455 ± 0.0095. On to UGGACGUACUGCUUGCAUAGUAUUUAGUUA, for which the “pre-steady-state target cleavage rate” value runs as follows: under setting [1], 1.01 ± 0.051; under setting [2], 0.056 ± 0.0091. AGGACCUACAGCUUUGCAUAGUAUUUAGUUA: the “pre-steady-state target cleavage rate” value is, setting by setting: under setting [1], 1.2 ± 0.066; under setting [2], 0.0552 ± 0.012.

As to UCCUGGAACAGCUUGGAUAGUAUUUAGUUA, the “pre-steady-state target cleavage rate” value is, setting by setting: under setting [1], 1.18 ± 0.043; under setting [2], 0.0808 ± 0.015.

As for UCCAGCUACAGCUUGCAUAGUAUUAAGUUA, the “pre-steady-state target cleavage rate” value is, setting by setting: under setting [1], 0.558 ± 0.043; under setting [2], 0.015 ± 0.0026. As to UCCACCUACAGCUUGCAUAGUUUUUUCAAA, the “pre-steady-state target cleavage rate” value under setting [1] is 0.144 ± 0.028.

In the case of UCCUGGAUCAGCAUGCAUAGUAUUUUGUUA, the “pre-steady-state target cleavage rate” value under setting [1] is 0.517 ± 0.03 and the “pre-steady-state target cleavage rate” value under setting [2] came out at 0.00866 ± 0.003. In the case of UCCUGGAUGUCGUUGCAUAGUAUUUAGGUUA, the “pre-steady-state target cleavage rate” value under setting [1] came to 0.00749 ± 0.0034. Regarding UCCUGGAUGUGCAUGCAUAGUAUUUAGUAA, the “pre-steady-state target cleavage rate” value came out at 0.0251 ± 0.0072 under setting [1] and 0.00346 ± 0.0025 under setting [2]. The corresponding values for AGGAGCUAGAGCUUGCAUAGUAUUUAGUUA are 0.922 ± 0.049 and 0.0536 ± 0.0099. For UCCUCCUACAGCUUGCAUAGUAUUUAGAUUA, the “pre-steady-state target cleavage rate” value by setting is: under setting [1], 0.342 ± 0.031; under setting [2], 0.0121 ± 0.0024. For UCGACCAACAGCAUGCAUAGUAUUUAGUUA, the “pre-steady-state target cleavage rate” value under setting [1] amounted to 1.33 ± 0.037 and the “pre-steady-state target cleavage rate” value under setting [2] is 0.033 ± 0.0067. For UCCUGGAUGUGCUUGCAUACUAUUUAGUUA, the “pre-steady-state target cleavage rate” value reads like this: under setting [1], 0.0877 ± 0.01; under setting [2], 0.0191 ± 0.0037. Consider UCCAGCUACAGCUUGGAUAGUAUUUAGUUA, for which the “pre-steady-state target cleavage rate” value reads like this: under setting [1], 1.31 ± 0.12; under setting [2], 0.0456 ± 0.0069. In the case of UCGAGCUAGAGCUUGCAUAGUAUUUAGUUA, the “pre-steady-state target cleavage rate” value is 0.962 ± 0.051 under setting [1] and 0.0483 ± 0.0092 under setting [2]. UCCUCCUACACGUUGCAUAGUAUUUAGUAA: the “pre-steady-state target cleavage rate” value amounted to 0.507 ± 0.035 under setting [1] and 0.00568 ± 0.0015 under setting [2]. In the case of UCCUGGUACAGCAUGCAUAGUAAUUAGUUA, the “pre-steady-state target cleavage rate” value reads like this: under setting [1], 0.457 ± 0.054; under setting [2], 0.0118 ± 0.0031.

Consider UCCUCCUACAGCUUGGUUAGUAUUUAGUAA, for which the “pre-steady-state target cleavage rate” value reads like this: under setting [1], 0.523 ± 0.043; under setting [2], 0.00502 ± 0.0015. Turning to UCCUGCAACAGCUUCCAUAGUAUUUAGUUA, the “pre-steady-state target cleavage rate” value under setting [1] stood at 0.0524 ± 0.015. Consider UCCCCCUACAGCUUGCAUAGUAUUUAGUUA, for which the “pre-steady-state target cleavage rate” value under setting [1] worked out at 1.28 ± 0.039 and the “pre-steady-state target cleavage rate” value under setting [2] worked out at 0.0819 ± 0.014. As to UCCUGCUACAGCUUGCAUAGAAAUUAGUUA, the “pre-steady-state target cleavage rate” value by setting is: under setting [1], 0.2 ± 0.021; under setting [2], 0.00609 ± 0.0021.

For the origin of these results see the supplement of paper PMC10338343.
